Compound activity from PubChem.
L3MBTL1 block – qHTS Assay for the Inhibitors of L3MBTL1 | Lethal(3)malignant brain tumor-like protein 1 (Homo sapiens), Q9Y468 | AlphaScreen L3MBTL1–H3K9me1 peptide binding | Potency, µM (highest dose often 57.1 µM), for inactives: at the top dose activity, negative = inhibition, hits mostly inhibitors | hit rate 0.66% among 230,000 | AID 485360, 2010; also: % is scaled to controls: 0 for no effect and ±100 for the full control effect; nearly all actives have a fitted effect of over 60% in size
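Displacement of a biotinylated histone H3(1-15) peptide monomethylated at Lys9 (75 nM) from L3MBTL1 (50 nM) was measured by AlphaScreen after a 30 min room-temperature compound incubation; cefsulodin titration served as intraplate control.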
BAZ2B inh – qHTS Assay for Inhibitors of BAZ2B; Potency, µM (series often up to 114 µM), for inactives: at the top dose activity change, negative = inhibition, hits mostly inhibitors; hit rate 4.4% among 360,000; AlphaScreen BAZ2B-H3K14Ac peptide displacement; Bromodomain adjacent to zinc finger domain protein 2B (Homo sapiens), Q9UIF8; AID 504333, 2011; also: % is scaled to controls: 0 for no effect and ±100 for the full control effect; nearly all actives have a fitted effect of over 60% in size
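AlphaScreen luminescence quantifies BAZ2B engagement of H3K14Ac peptide; the protein and biotinylated peptide are both at 50 nM final, buffer PBS pH 7.4 with 0.01% Tween-20, all steps at room temperature.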
JMJD2A Tudor inh – qHTS Assay for Inhibitors of JMJD2A-Tudor Domain | Potency, µM (highest dose often 114 µM), for the others: top-dose activity change, negative = inhibition, hits mostly inhibitors | AlphaScreen JMJD2A-Tudor / H3K4me3 peptide binding | hit rate 4.4% among 390,000 | Lysine-specific demethylase 4A (Homo sapiens), O75164 | AID 504339, 2011; also: % is scaled to controls: 0 for no effect and ±100 for the full control effect; nearly all actives have a fitted effect of over 50% in size
G9a inh – qHTS Assay for Inhibitors of Histone Lysine Methyltransferase G9a; Histone-lysine N-methyltransferase EHMT2 (Homo sapiens), Q96KQ7; G9a H3K9 monomethylation, AlphaScreen, 2 h; hit rate 8.8% among 350,000; Potency, µM (top dose mostly 102 µM), for the others: at the top dose activity, negative = inhibition, actives largely listed as inhibitors; also: % is scaled to controls: 0 for no effect and ±100 for the full control effect; nearly all actives have a fitted effect of over 75% in size
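G9a (20 nM) was preincubated 15 min with compound, then reacted 2 h at room temperature with 500 nM biotin-H3K9 peptide and 20 µM SAM. Monomethyl-H3K9 detected by AlphaScreen using anti-H3K9me1 antibody.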
GLS inh – qHTS for Inhibitors of Glutaminase (GLS). Glutaminase kidney isoform, mitochondrial (Homo sapiens), O94925. GLS enzymatic activity, qHTS titration. Potency, µM (doses to about 45.5 µM), without a hit: at the top dose activity change, negative = inhibition, hits mostly inhibitors. hit rate 0.21% among 410,000. AID 624170, 2012; also: % is scaled to controls: 0 for no effect and ±100 for the full control effect
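hKGA in 45 mM KH2PO4 pH 8.2, 0.02% Tween-20 with pin-transferred compounds; 1 mM L-glutamine (stock) plus glutamate oxidase/HRP/Amplex Red coupling added. Fluorescence read initially and after 30 min at RT.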
HP1b chromo inh – HTS for Inhibitors of HP1-beta Chromodomain Interactions with Methylated Histone Tails. Potency, µM (doses to about 114 µM), without a hit: top-dose activity change, negative = inhibition, most hits filed as inhibitors. hit rate 0.56% among 390,000. AlphaScreen HP1-beta / biotin-H3K9me3 peptide binding; also: nearly all actives have a fitted effect of over 70% in size
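Compound inhibition of the preformed complex between 50 nM HP1-beta and 50 nM biotinylated H3K9me3 peptide was read by AlphaScreen. Buffer was PBS pH 7.4 with 0.01% Tween-20. Incubations ran 30 min at room temperature, with 10 ug/mL donor/acceptor beads.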
* = called active by the depositor; [ ] = remark or other dose. An excerpt weighted towards active compounds, which were near 10% of everything screened. Calls follow the shape of the dose curve; as a rule, active = well fitted curve in the direction sought with a large enough effect; inconclusive = small, poorly fitted or top-dose-only effect, or another doubt; inactive = no such curve, though single readings can be large; an effect the other way counts as inactive or inconclusive. Potency is read from the fitted curve at half-maximal effect.

For OCCN1CCN(CCSc2ccccc2)CC1 the results were L3MBTL1 block 9%, BAZ2B inh -17%, JMJD2A Tudor inh 28µM*, G9a inh inconclusive, GLS inh 5% and HP1b chromo inh 0%.
Screening O=C(/C=C/c1ccco1)Nc1nc(-c2ccccn2)cs1 returned BAZ2B inh 28µM*, JMJD2A Tudor inh 50µM*, G9a inh 22µM*, GLS inh -18% and HP1b chromo inh 45µM*.
`O=C(/C=C/c1cccs1)N1CCN(c2ccc(O)cc2)CC1` gave BAZ2B inh -37%, JMJD2A Tudor inh inconclusive, G9a inh 7.9µM*, GLS inh 7.1µM* and HP1b chromo inh inconclusive.
CCN(CC)CCNC(=O)c1cc(Nc2ccc(OC)c(OC)c2)nc2ccccc12 was read as BAZ2B inh 40µM*, JMJD2A Tudor inh inconclusive, G9a inh 71µM*, GLS inh 11% and HP1b chromo inh -15%.
O=C(CN1CCCc2ccccc21)NC(=O)NC1CCCCC1 was read as L3MBTL1 block inconclusive, BAZ2B inh inconclusive, JMJD2A Tudor inh 32µM*, G9a inh 71µM*, GLS inh 1% and HP1b chromo inh inconclusive.
For CCOC(=O)C1(Cc2ccccc2C(F)(F)F)CCN(C(C)CCn2cccn2)CC1 (stereo unspecified) the results were L3MBTL1 block inconclusive, BAZ2B inh 45µM*, JMJD2A Tudor inh -17%, GLS inh -2% and HP1b chromo inh 28%.
Screening Cc1ccccc1/C=N/N1CCN(c2ccccc2)CC1 returned L3MBTL1 block inconclusive, BAZ2B inh 20µM*, JMJD2A Tudor inh inconclusive, G9a inh 28µM*, GLS inh 16% and HP1b chromo inh inconclusive.
Nc1cc(S(=O)(=O)Nc2cc(Cl)ccc2Cl)ccc1N1CCOCC1 was read as L3MBTL1 block -1%, BAZ2B inh -34%, JMJD2A Tudor inh inconclusive, G9a inh 11µM*, GLS inh inconclusive and HP1b chromo inh inconclusive.
For Cc1cc2n(n1)CCC(=O)N2Cc1ccc(C(=O)Nc2cccc(C(F)(F)F)c2)cc1 the results were BAZ2B inh -14%, JMJD2A Tudor inh -8%, G9a inh -6%[59 µM], GLS inh 6% and HP1b chromo inh 28%.
`COc1ccc(CCNC(=O)c2ccc(Cn3c(=O)c4ccccc4n(CC(=O)C(C)(C)C)c3=O)cc2)cc1OC` gave BAZ2B inh 0%, JMJD2A Tudor inh -9%, G9a inh -24%[59 µM], GLS inh -3% and HP1b chromo inh 35%.
`Cc1ccc2ccccc2[n+]1CCCS(=O)(=O)[O-]` gave L3MBTL1 block -10%, BAZ2B inh -29%, JMJD2A Tudor inh -18%, G9a inh 50µM*, GLS inh -1% and HP1b chromo inh 55%.
Cc1ccccc1-c1nccc(NCCN2CCOCC2)n1 was read as G9a inh 1%[0.501 µM].
O=C(COc1ccccc1F)N1CCN(S(=O)(=O)/C=C/c2ccccc2)CC1 was read as L3MBTL1 block 6%, BAZ2B inh 6%, JMJD2A Tudor inh -12%, G9a inh 45µM*, GLS inh 3% and HP1b chromo inh 28%.
CCCN(c1ccccc1F)S(=O)(=O)c1ccc2c(c1)C(C)(C)C(=O)N2C was read as BAZ2B inh -6%, JMJD2A Tudor inh -14%, G9a inh 6%[59 µM], GLS inh -2% and HP1b chromo inh 0%.
O=[N+]([O-])c1ccc2nc(SCc3ccccc3Cl)sc2c1 was read as L3MBTL1 block -6%, BAZ2B inh -38%, JMJD2A Tudor inh inconclusive, G9a inh inconclusive, GLS inh -1% and HP1b chromo inh -10%.
Screening CC(C)c1ccc(Nc2nnc(SC3CCOC3=O)s2)cc1 (stereo unspecified) returned L3MBTL1 block -8%, BAZ2B inh 3%, JMJD2A Tudor inh 3%, G9a inh 3%[59 µM], GLS inh -10% and HP1b chromo inh 40%.
Screening Cc1ccc(NC(=O)c2cn3c4c(ccc(Cl)c4c2=O)OC(C)C3)c(C)c1 (stereo unspecified) returned BAZ2B inh 2%, JMJD2A Tudor inh -11%, G9a inh -11%[59 µM], GLS inh 0% and HP1b chromo inh 9%.
Screening Cc1ccc(C(=O)Nc2cc3c(cc2N2CCCCC2)n(C)c(=O)n3C)cc1 returned BAZ2B inh -18%, JMJD2A Tudor inh -14%, G9a inh -3%[59 µM], GLS inh -3% and HP1b chromo inh 61%.
`CC1(NC(=O)CCc2nc3sc4c(c3c(=O)[nH]2)CCCC4)CCS(=O)(=O)C1` (stereo unspecified) gave L3MBTL1 block inconclusive, BAZ2B inh 79µM*, JMJD2A Tudor inh inconclusive, G9a inh 50µM*, GLS inh -11% and HP1b chromo inh -16%.
COc1ccc(C(=O)/C=C/c2ccc(N3CCCCC3)c([N+](=O)[O-])c2)cc1 was read as L3MBTL1 block inconclusive, BAZ2B inh 4µM*, JMJD2A Tudor inh 11µM*, G9a inh 10µM*, GLS inh -2% and HP1b chromo inh 25µM*.
`Cc1cc2oc(=O)cc(CN3CCc4ccccc43)c2cc1Cl` gave L3MBTL1 block -7%, BAZ2B inh -30%, JMJD2A Tudor inh -24%, G9a inh -37%[59 µM], GLS inh 20% and HP1b chromo inh 21%.
For CCN1CCN(CC(=O)Nc2cc(F)ccc2C)CC1 the results were BAZ2B inh 11%, JMJD2A Tudor inh -4%[11.4 µM], G9a inh -13%, GLS inh -3% and HP1b chromo inh 11%.
`COc1cc(NS(=O)(=O)c2ccc3c(c2)CC(=O)N3)cc(OC)c1OC` gave JMJD2A Tudor inh -23%, G9a inh 0.35µM*, GLS inh 6% and HP1b chromo inh 14%.
`CCOc1ccc2ncc3c(-c4cccc(OC)c4)nn(-c4ccccc4)c3c2c1` gave JMJD2A Tudor inh -31%, G9a inh 1%[59 µM], GLS inh 9% and HP1b chromo inh 19%.
COC(=O)C1CCN(C(=O)CSc2nc3ccc(OC)cc3[nH]2)CC1 was read as L3MBTL1 block 25%, BAZ2B inh 2%, JMJD2A Tudor inh -9%, G9a inh 50µM*, GLS inh -16% and HP1b chromo inh 21%.
